“And” between values parts separate entries of the source, which are not always exact repeats. Equal entries are not always repeated. About 2,000 (36%) of roughly 5,500 compounds were called active. Inconclusive results (about 18%) are left out. No stated cut-off is given here; in the data, active means normalized growth mostly below about 0.91 (no sharp cut-off); inconclusive means no clear call, values can overlap the other calls; inactive means mostly above about 0.92. The list shows a part of the results.
Assay: chemical genetic growth profiling, strain panel (AID 1159580);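 further: tested at 20 µM; growth read once vehicle control cultures reached saturation at 30 °C; 1 = growth at the plate median or of vehicle wells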
Conditions: S. cerevisiae deletion strains, growth OD

Measured: normalized growth

COC(=O)C[C@H]1C(C)(C)[C@@H](OC(C)=O)[C@@H]2CC3=C4CC(=O)O[C@@H](c5ccoc5)[C@]4(C)CCC3[C@@]1(C)C2=O (stereo partly specified)
inactive: locus YAL021C, strain ccr4, stronger effect = lower value 1.04 | locus YAL026C, strain drs2, stronger effect = lower value 0.998 | locus YAL030W, strain snc1, stronger effect = lower value 0.996 | locus YBL061C, strain skt5, stronger effect = lower value 0.991 | locus YBR009C, strain hhf1, stronger effect = lower value 1 | locus YBR021W, strain FUR4, stronger effect = lower value 1.01 | locus YBR023C, strain chs3, stronger effect = lower value 1 | locus YBR171W, strain sec66, stronger effect = lower value 0.996 | locus YBR229C, strain ROT2, stronger effect = lower value 0.997 | locus YBR231C, strain swc5, stronger effect = lower value 0.971 | locus YBR279W, strain paf1, stronger effect = lower value 0.999 | locus YCL011C, strain gbp2, stronger effect = lower value 1.01 | locus YCL016C, strain dcc1, stronger effect = lower value 1.01 | locus YCL029C, strain bik1, stronger effect = lower value 0.998 | locus YCL061C, strain MRC1, stronger effect = lower value 0.999 | locus YCL069W, strain vba3, stronger effect = lower value 0.984 | locus YCR088W, strain abp1, stronger effect = lower value 0.995 | locus YDL005C, strain med2, stronger effect = lower value 0.991 | locus YDL035C, strain GPR1, stronger effect = lower value 0.986 | locus YDL040C, strain nat1, stronger effect = lower value 0.995 | locus YDL074C, strain BRE1, stronger effect = lower value 0.996 | locus YDL101C, strain DUN1, stronger effect = lower value 1.02 | locus YDL185W, strain tfp1, stronger effect = lower value 1.01 | locus YDL192W, strain arf1, stronger effect = lower value 0.998 | locus YDR001C, strain nth1, stronger effect = lower value 0.997 | locus YDR069C, strain doa4, stronger effect = lower value 0.982 | locus YDR101C, strain arx1, stronger effect = lower value 0.976 | locus YDR137W, strain rgp1, stronger effect = lower value 0.997 | locus YDR159W, strain sac3, stronger effect = lower value 0.962 | locus YDR162C, strain NBP2, stronger effect = lower value 0.983 | locus YDR195W, strain ref2 0.938 | locus YDR297W, strain sur2, stronger effect = lower value 0.983 | locus YDR318W, strain mcm21, stronger effect = lower value 0.998 | locus YDR334W, strain swr1, stronger effect = lower value 0.99 | locus YDR335W, strain msn5, stronger effect = lower value 1 | locus YDR388W, stronger effect = lower value 1.01 | locus YDR392W, strain spt3, stronger effect = lower value 0.963 | locus YDR502C, strain sam2, stronger effect = lower value 1 | locus YEL003W, strain gim4, stronger effect = lower value 0.978 | locus YEL037C, strain rad23, stronger effect = lower value 0.989 | locus YEL061C, strain CIN8 (second series), stronger effect = lower value 0.99 | locus YER015W, strain faa2, stronger effect = lower value 1 | locus YER016W, strain bim1, stronger effect = lower value 0.995 | locus YER110C, stronger effect = lower value 1 | locus YER111C, strain swi4, stronger effect = lower value 1 | locus YER155C, strain BEM2 (second series), stronger effect = lower value 1.01 | locus YER155C, strain BEM2, stronger effect = lower value 0.997 | locus YER167W, strain BCK2, stronger effect = lower value 0.998 | locus YFR010W, strain ubp6, stronger effect = lower value 0.976 | locus YGL078C, strain dbp3, stronger effect = lower value 1.01 | locus YGL086W, strain mad1, stronger effect = lower value 1.01 | locus YGL167C, strain pmr1, stronger effect = lower value 1.01 | locus YGL173C, strain kem1, stronger effect = lower value 0.989 | locus YGL227W, strain vid30, stronger effect = lower value 0.993 | locus YGL240W, strain doc1, stronger effect = lower value 1 | locus YGL248W, strain PDE1, stronger effect = lower value 1 | locus YGL253W, strain hxk2, stronger effect = lower value 0.913 | locus YGR078C, strain PAC10, stronger effect = lower value 1.01 | locus YGR135W, strain pre9, stronger effect = lower value 1.02 | locus YGR252W, strain gcn5, stronger effect = lower value 1.01 | locus YHR013C, strain ard1, stronger effect = lower value 1.01 | locus YHR027C, strain rpn1, stronger effect = lower value 1 | locus YHR030C, strain SLT2, stronger effect = lower value 1 and 0.993 | locus YHR079C, strain IRE1 (second series), stronger effect = lower value 0.996 | locus YHR079C, strain IRE1, stronger effect = lower value 0.992 | locus YHR094C, strain hxt1, stronger effect = lower value 1 | locus YHR129C, strain ARP1, stronger effect = lower value 1.01 | locus YHR142W, strain chs7, stronger effect = lower value 0.988 | locus YHR200W, strain rpn10, stronger effect = lower value 1.01 | locus YIL066C, strain RNR3, stronger effect = lower value 1.01 | locus YIL073C, strain SPO22, stronger effect = lower value 1.02 | locus YIL125W, strain kgd1, stronger effect = lower value 0.993 | locus YIR030C, strain dcg1, stronger effect = lower value 1 | locus YJL092W, strain hpr5, stronger effect = lower value 0.996 | locus YJL095W, strain BCK1 (second series), stronger effect = lower value 1.01 | locus YJL095W, strain BCK1, stronger effect = lower value 1.04 and 0.984 | locus YJL115W, strain asf1, stronger effect = lower value 0.997 | locus YJL129C, strain trk1, stronger effect = lower value 0.952 | locus YJL134W, strain LCB3, stronger effect = lower value 0.998 | locus YJL154C, strain vps35, stronger effect = lower value 0.998 | locus YJL164C, strain tpk1, stronger effect = lower value 1.03 | locus YJL166W, strain qcr8, stronger effect = lower value 1 | locus YJL168C, strain set2, stronger effect = lower value 0.995 | locus YJL187C, strain SWE1 (second series), stronger effect = lower value 1.03 | locus YJL187C, strain SWE1, stronger effect = lower value 1.01 | locus YJR043C, strain POL32, stronger effect = lower value 0.987
